From PMC10668032, “Altered binding affinity of SIX1-Q177R correlates with enhanced WNT5A and WNT pathway effector expression in Wilms tumor”
Whole data set: some 33,000 sequences, median “e-score” near -0.05, cut for the highest 2% near 0.38. Only a selection was taken, and the highest values are over-represented in it overall.

Biological target: T1, SIX1-Q177R homeodomain (human, UniProt Q15475 108-198, Q177R)
T1 sequence: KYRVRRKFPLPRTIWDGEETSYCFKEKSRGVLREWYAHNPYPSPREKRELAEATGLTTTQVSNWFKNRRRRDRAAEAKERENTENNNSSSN
Assay: universal protein binding microarray; Universal all-10-mer PBM (8x60K, AMADID 030236), 300 nM GST-tagged protein, Alexa Fluor 488 anti-GST; buffer, salt, pH and temperature not stated (as in Berger); high values mean tight binding
Conditions: protein: ivt; tags: N-terminal GST; dsDNA, one strand shown
Outline: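 GST-tagged homeodomains were made by in vitro transcription/translation and quantified by anti-GST western blot against a recombinant GST standard curve. They were applied in duplicate at 300 nM final concentration to universal 'all 10-mer' protein binding microarrays (8×60K format). Binding was quantified as 8-mer E-scores with the Universal PBM Analysis Suite.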

Sequence | binding signal [E-score]
ACTCTCCC | 0.163 ± 0.0151
CACCCCTA | 0.283 ± 0.00661
CACCTTAA | 0.172 ± 0.0487
CGTGGTGC | 0.187 ± 0.0118
ACCCCGGC | 0.262 ± 0.0281
GGTGGGTA | 0.165 ± 0.0261
TAATGACA | 0.203 ± 0.0464
GGATAAAC | 0.169 ± 0.0541
GGTGTAAC | 0.482 ± 0.00603
AATTGGTG | 0.221 ± 0.00776
GGGTGTAC | 0.4828 ± 0.00134
GGGAACCC | 0.184 ± 0.0515
GGGATCAA | 0.189 ± 0.0285
CAGACACG | 0.353 ± 0.0179
CACCTTAC | 0.248 ± 0.036
CGAACACG | 0.3556 ± 0.00281
AGGGATCG | 0.216 ± 0.00653
CTGGTGCA | 0.234 ± 0.0234
CCATACCC | 0.218 ± 0.00536
GTCACCGA | 0.175 ± 0.0101
GGATCTGA | 0.194 ± 0.0532
AATCTACA | 0.22 ± 0.0213

Sequence | binding signal [E-score]
CACCAATC | 0.287 ± 0.00449
ACCCCCTA | 0.337 ± 0.0127
CAGTGTTA | 0.402 ± 0.00939
AGTAGGGG | 0.196 ± 0.0406
GGAGTCAC | 0.3325 ± 0.00242
CACGCCGG | 0.287 ± 0.0131
AACACCTC | 0.456 ± 0.0111
CAATAGGG | 0.2 ± 0.0026
AAGGATCC | 0.178 ± 0.0155
CACCCATG | 0.34 ± 0.0139
CCACACTA | 0.206 ± 0.00246
GGTTAAAC | 0.183 ± 0.0367
AACAACAC | 0.414 ± 0.0082
CGGGTTAC | 0.159 ± 0.0432
GGGTGACA | 0.302 ± 0.0147
CCCTGTCC | 0.152 ± 0.0156
CACCCGAG | 0.297 ± 0.0235
GATCCCAC | 0.24 ± 0.0253
CACTAACA | 0.284 ± 0.0307
ATACACAG | 0.187 ± 0.0325
AAACACAC | 0.344 ± 0.0104
ATACACGC | 0.396 ± 0.0178

Sequence | binding signal [E-score]
ACCACACA | 0.196 ± 0.00984
AGTGTTCG | 0.369 ± 0.0134
ATTAACAC | 0.416 ± 0.0363
AAAGGTGT | 0.452 ± 0.0138
CTGGAGTC | 0.1843 ± 0.00156
CACGTCAC | 0.16 ± 0.0113
CACCGCCC | 0.3 ± 0.0125
ACCCAGGC | 0.162 ± 0.0568
GATCCACA | 0.157 ± 0.00291
ACACGGAT | 0.392 ± 0.0346
TCACACCA | 0.434 ± 0.00571
GCATACAC | 0.406 ± 0.00565
AGTTCGAA | 0.156 ± 0.011
CGGGATAC | 0.281 ± 0.0031
CGACTAAC | 0.192 ± 0.0385
AGCGGGTG | 0.333 ± 0.0119
ATATGGTG | 0.245 ± 0.0104
GTGTTATA | 0.432 ± 0.0299
CAATACCC | 0.218 ± 0.00416
AGCACACG | 0.257 ± 0.015
GTATCAGA | 0.284 ± 0.0131
ACACTCAT | 0.388 ± 0.0116

Sequence | binding signal [E-score]
CCGTGTCC | 0.408 ± 0.0236
ACCTATAC | 0.2048 ± 0.00123
CACCTTCC | 0.307 ± 0.017
ACCTCCCA | 0.191 ± 0.00743
GGGGTAAC | 0.293 ± 0.0173
AAAACACC | 0.437 ± 0.0129
AGCACGCA | 0.24 ± 0.0253
ATACACCC | 0.46 ± 0.00688
CATGTGTA | 0.2594 ± 0.00165
CACCCCGA | 0.346 ± 0.0278
GCACCCCC | 0.311 ± 0.046
GTGTGGAA | 0.193 ± 0.0214
AGTTACAC | 0.449 ± 0.0313
AATTGCAC | 0.151 ± 0.0498
CGGGGTTA | 0.22 ± 0.0181
ACGAGGGG | 0.208 ± 0.0082
CCCTTCCC | 0.181 ± 0.0277
CACACGAA | 0.217 ± 0.0302
CCGGGTAC | 0.294 ± 0.0102
CACACGCC | 0.252 ± 0.0122
